Assay results published in the supplement of paper PMC4723716.
Whole data set: some 3,600 compounds, median “viability index relative to DMSO control” near 0.81, cut for the lowest 2% near 0.13. The sample holds the lowest values, similar compounds and a random draw of the others, so the mix is not that of the screen.

Each molecule was assayed on Plasmodium falciparum NF54 stage V gametocytes (assay: viability index relative to DMSO control (fraction); higher = less gametocyte killing). Settings: 1.25 µM, incubation time: 72 h.
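Also: Saponin-lysis sexual stage assay in serum-free medium: MitoTracker Red CMXRos staining plus saponin, high-content imaging, particle count per well divided by plate mean of DMSO wells.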

Row | SMILES | viability index
1 | Cc1cc(N2CCCCC2)nc2ccc(NC(=O)c3cccc([N+](=O)[O-])c3)cc12 | 0.787
2 | CCCNC1=C(N(C(C)=O)c2ccc(C)cc2)C(=O)c2ccccc2C1=O | 0.0531
3 | O=C(CCCCCN1C(=O)c2cccc3cccc(c23)C1=O)NO | 0.853
4 | CC(=O)N(C1=C(N2CCCCC2)C(=O)c2ccccc2C1=O)c1cccc(F)c1 | 0.833
5 | CCOc1ccccc1NC(=O)Cn1c(=O)n(Cc2ccccc2)c(=O)c2c(C)c(C(=O)N(C)C)sc21 | 0.83
6 | COc1ccccc1/C=C/CN1CCN(c2ccccn2)CC1 | 1.15
7 | COc1ccc(C2c3[nH]c4ccccc4c3C[C@H]3C(=O)N(CCC(C)C)CC(=O)N23)cc1 (stereo not given in full) | 0.803
8 | O=C1C=C(Nc2cccc(C(F)(F)F)c2)C(=O)c2ccccc21 | 0.0673
9 | CCN1C(=Cc2sc3ccccc3[n+]2C)C=Cc2ccc(C)cc21 | 0.51
10 | CCCNC1=C(N(C(C)=O)c2cccc(F)c2)C(=O)c2ccccc2C1=O | 0.0245
11 | N#CC(=CC=Cc1ccc([N+](=O)[O-])o1)c1nc2ccccc2[nH]1 | 0.0143
12 | CCOc1ccc2nc3cc(NCc4ccco4)ccc3c(N)c2c1 | 0.775
13 | CC(=O)N(C1=C(N(C)C)C(=O)c2ccccc2C1=O)c1cccc(Cl)c1 | 0
14 | O=C1C(Sc2nc[nH]n2)=CC(=NS(=O)(=O)c2cccs2)c2ccccc21 | 0.707
15 | CC(=O)N(C1=C(N2CCOCC2)C(=O)c2ccccc2C1=O)c1ccc(Cl)c(Cl)c1 | 0.351
16 | CCOC(=O)c1ccc2nc3c(nc2c1)C(=O)c1ccccc1C3=O | 0.359
17 | CC(=O)N(C1=C(N(C)C)C(=O)c2ccccc2C1=O)c1ccc(Cl)c(Cl)c1 | 0.257
18 | Cc1ccc(C=Cc2ccc3ccccc3[n+]2C)cc1 | 0.754
19 | COC(=O)c1c(NC(=O)c2ccc(S(=O)(=O)N3CCOCC3)cc2)sc2c1CCN(C(C)=O)C2 | 0.76
20 | CC(C)Nc1nc(-c2cccnc2)nc2ccccc12 | 1.12
21 | CNC1=C(N(Cc2ccc(Cl)c(Cl)c2)C(C)=O)C(=O)c2ccccc2C1=O | 0
22 | Cc1oc2c(c1C(=O)N1CCN(C)CC1)C(=O)c1ccccc1C2=O | 0.43
23 | CC(C)c1nc(N2CCN(C(=O)Nc3ccccc3)CC2)c(C#N)c2c1COC(C)(C)C2 | 0.0954

Row | SMILES | viability index
24 | O=C(Nc1nc(-c2ccccn2)cs1)c1ccc(Oc2ccc(C(=O)Nc3nc(-c4ccccn4)cs3)cc2)cc1 | 0.00826
25 | COc1cccc(CNc2cc(C(=O)NCCNC(C)=O)cc(S(=O)(=O)N(C)C)c2)c1OC | 1.32
26 | COc1cccc(CNC(=O)Cn2ncc3c(=O)oc4ccc(C)cc4c32)c1 | 0.843
27 | CC(C)NCC(O)Cn1c2ccc(Cl)cc2c2cc(Cl)ccc21 (stereo not given) | 0.419
28 | O=S(=O)(NCCNc1ncnc2scc(-c3ccccc3)c12)c1ccc(Cl)c(Cl)c1 | 0.554
29 | CCn1c(C=CN(C)c2ccccc2)[n+](CC)c2cc(Cl)ccc21 | 1
30 | CC(NCCCN(C)C)c1cc(C(C)(C)C)cc2c1CCC2(C)C (stereo not given) | 0.283
31 | COc1ccc(Nc2nc(N3CCCC3)c3ccccc3n2)cc1 | 0.74
32 | COc1ccc2nc(Nc3nc(-c4ccccn4)cs3)sc2c1 | 0.331
33 | Cc1ccc(-c2noc(C3CCN(C(=O)Nc4ccc(C#N)cc4)CC3)n2)o1 | 0.957
34 | O=C1CC(c2cccc([N+](=O)[O-])c2)c2cc3c(cc2N1)OCO3 (stereo not given) | 0.839
35 | Cc1nc2sccn2c1-c1csc(Nc2ccccn2)n1 | 0.89
36 | Cc1cccc(NC(=O)C2C3C=CC4(O3)C2C(=O)N(CC2COc3ccccc3O2)C4C(=O)NC2CCCC(C)C2C)c1 (stereo not given) | 1.33
37 | S=C(NN=Cc1ccccn1)NC1CC2CC1C1C=CCC21 (stereo not given) | 0.397
38 | CCN(CC)CCNc1ccc(Nc2ccnc3cc4ccccc4cc23)cc1 | 0.423
39 | O=[N+]([O-])c1cc(C(F)(F)F)cc([N+](=O)[O-])c1Sc1cccc2cccnc12 | 0.0789
40 | CCOC(=O)c1cnc2c(OC)cccc2c1Nc1ccc(C(C)=O)cc1 | 1.27
41 | CC(=O)N(C1=C(N2CCOCC2)C(=O)c2ccccc2C1=O)c1cccc(Cl)c1 | 0.0385
42 | Oc1c(CN2CCN(Cc3ccc4cccnc4c3O)CC2)ccc2cccnc12 | 0.601
43 | O=C(NCc1ccccc1)C(c1ccc(F)cc1)N(Cc1ccco1)C(=O)c1cnccn1 (stereo not given) | 0.72
44 | CC(=O)N(C1=C(N2CCCCC2)C(=O)c2ccccc2C1=O)c1ccc(F)cc1 | 0.721
45 | CCCCCc1ccc(OCCCC[n+]2cccc(C)c2C)c(CCCCC)c1 | 0.521
46 | Cc1ccc(Nc2nc(-c3ccccn3)cs2)cc1 | 0.127

Row | SMILES | viability index
47 | COc1ccc2c(c1)OC(O)(C(F)(F)C(F)(F)F)CC2=O (stereo not given) | 0.6
48 | Cc1ccccc1N1C(=O)C2C3c4ccccc4C(C(=O)O)(c4ccccc43)C2C1=O (stereo not given) | 0.616
49 | CN(C)CCN1CCN(c2ccnc3cc4ccccc4cc23)CC1 | 0.84
50 | CC1CCN(C(=O)C(C)N(c2ccccc2)S(C)(=O)=O)CC1 (stereo not given) | 0.917
51 | c1ccc2c(c1)[nH]c1c(NCCN3CCCCC3)ncnc12 | 1.09
52 | COc1ccc(NC(=O)C2c3ccccc3C(=O)N(CC(C)C)C2c2cccs2)cc1OC (stereo not given) | 0.0723
53 | CCCn1nc(Oc2nc(NCC)cc(OC)n2)ccc1=O | 0.859
54 | Cc1c(Cl)cccc1NCC(=O)NN=C1CCCC1 | 0.779
55 | CCOc1ccc(C=C(C#N)c2nc3ccccc3[nH]2)cc1OC | 0.837
56 | COc1cc(C(=O)Nc2nnc(-c3ccccc3)o2)cc(OC)c1OC | 0.81
57 | O=C(Nc1ccc(-c2nc3cc(NC(=O)C(c4ccccc4)c4ccccc4)ccc3[nH]2)cc1)C(c1ccccc1)c1ccccc1 | 0.908
58 | O=C(Nc1ccc(F)c(F)c1)c1ccccc1[N+](=O)[O-] | 1.03
59 | O=C(Nc1ccc(-c2nc3ccccc3[nH]2)cc1)c1ccc(Cl)c(Cl)c1 | 1.03
60 | Oc1cccc(Nc2nc(NCc3ccco3)c3ccccc3n2)c1 | 0.595
61 | Cc1cc(C)cc(NC2=C(N)C(=O)c3ccccc3C2=O)c1 | 0.707
62 | Cc1ccnc(Nc2nc(-c3ccc(Cl)cc3)cs2)c1 | 0.938
63 | Cc1cc(C)n(-c2ccc(NC(=O)C3CCN(Cc4cc(C)c(C)o4)CC3)cc2)n1 | 0.926
64 | CC(=O)NC1=NN(C(C)=O)C(c2ccc(Br)cc2)S1 (stereo not given) | 0.944
65 | CCCN(CCC)CC(O)COc1ccccc1C(=O)Nc1ccccc1 (stereo not given) | 0.65
66 | COc1cc(C(c2c(C)n(C)n(-c3ccccc3)c2=O)c2c(C)n(C)n(-c3ccccc3)c2=O)cc(Cl)c1OCc1ccccc1 | 0.699
67 | Cn1c(=O)c(Cl)c2c3c(c(Cl)ccc31)C(=O)c1ccccc1-2 | 0.0761
68 | N=C1NC(=O)C(=CC=Cc2ccc([N+](=O)[O-])o2)S1 | 0.0408
69 | C[n+]1ccccc1C=Cc1cc(Br)ccc1O | 0.819

Row | SMILES | viability index
70 | O=C(C[n+]1cc(-c2ccc(F)cc2)n2c1CCC2)Nc1ccc(Cl)cc1 | 1.44
71 | O=C(c1ccc([N+](=O)[O-])cc1)c1ccc(Cl)c(Cl)c1 | 0.574
72 | O=C(C1CCN(c2nnnn2-c2ccccc2)CC1)N1CCc2ccccc2C1 | 0.826
73 | CC(=O)N(C1=C(N(C)C)C(=O)c2ccccc2C1=O)c1cc(C)cc(C)c1 | 0.0811
74 | CC1CC(N(C(=O)c2ccc(Cl)cc2Cl)c2ccccc2)c2ccccc2N1C(=O)c1ccc(Cl)cc1 (stereo not given) | 0.723
75 | O=C(Nc1ccc2oc(-c3ccccc3F)nc2c1)c1ccc([N+](=O)[O-])o1 | 0.128
76 | CCN(CC)c1ccc(C=NNC(=O)c2ccc(Nc3nc(-c4ccccc4)cs3)cc2)c(O)c1 | 0.675
77 | O=C(Nc1ccc(-c2nc3cc(NC(=O)c4cccs4)ccc3[nH]2)cc1)c1cccs1 | 1.05
78 | COc1ccc(NC(=O)c2cnn(-c3ccccc3)c2NC(=O)c2ccco2)cc1 | 0.846
79 | CCOC(=O)C1=C(C)N(CCNc2ncc(C(F)(F)F)cc2Cl)C(=O)CC1 | 1.04
80 | CCOC(=O)c1c(NC(=O)CSc2nnc(CNC(=O)c3ccc(C)c(C)c3)n2C2CCCCC2)sc2c1CCC2 | 0.784
81 | Nc1ccc(C(=O)Nc2ccc(-c3nc4ccccc4o3)cc2)cc1 | 0.703
82 | Cc1ccc(N2C(N)=NC(N)=NC2(C)C)cc1 | 0.985
83 | C=CCN1C(=O)C(=C2Sc3ccc(OC)cc3N2C)SC1=Nc1ccccc1-c1ccccc1 | 0.448
84 | Cc1cc(C)n(-c2ncc(-c3ccc([N+](=O)[O-])cc3)cn2)n1 | 1.02
85 | COCCCNC(=O)C=Cc1ccc(C(C)C)cc1 | 0.976
86 | CC(=O)N(C1=C(N2CCOCC2)C(=O)c2ccccc2C1=O)c1ccc(F)c(F)c1 | 0.0694
87 | CCOC(=O)C1=C(C)NC2=C(C(=O)CC(c3ccc(Cl)cc3)C2)C1c1ccc(Br)cc1 (stereo not given) | 0.725
88 | COc1ccc(NC(=O)C2c3ccccc3C(=O)N(CC(C)C)C2c2cccs2)cc1Cl (stereo not given) | 0.104
89 | COc1cc2c(-c3cc(Br)ccc3O)nc3c(c(Cc4ccccc4)nn3-c3ccccc3)c2cc1OC | 0.595
90 | CC(=O)N(C1=C(N2CCOCC2)C(=O)c2ccccc2C1=O)c1cc(C)cc(C)c1 | 0.0695
